Here are results for 16 compounds from PubChem BioAssay (NCATS).

Several values for one entry are separate records, joined by “and”; a condition that tells them apart may be missing. Equal entries are not always repeated. Results filed as inconclusive are left out. Activity calls are given as the source filed them. Calls come from the whole dose curve; as a rule, active = well fitted curve in the direction sought with a large enough effect; inconclusive = small, poorly fitted or top-dose-only effect, or another doubt; inactive = no such curve, though single readings can be large; an effect the other way counts as inactive or inconclusive.

The nature of assay [1]: Identifying Small Molecule Inhibitors of Pancreatic Cancer Stem Cells (SN12C, Spheroid) (AID 1259360). Note: potency is the fitted concentration of half-maximal effect. The settings on record: Potency: SN12C spheroid viability. The essentials:
(§1)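 Pre-formed 14-day tumor spheroids or adherent cells dosed and incubated 48 h, 37C, 5% CO2. Viability assessed by CellTiter-Glo.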

The nature of assay [2]: Identifying Small Molecule Inhibitors of Pancreatic Cancer Stem Cells (A278, Adherent) (AID 1259361). Note: nearly all actives have a fitted effect of over 35% in size. The essentials: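 Adherent (2D) versus sphere (3D) formats; spheres generated 14 d in SCM beforehand. Compound transferred by pin tool after 4 h, 48 h incubation, CellTiter-Glo endpoint.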
The nature of assay [3]: P-glycoprotein substrates identified in KB-8-5-11 adenocarcinoma cell line, qHTS therapeutic library screen (AID 1346987). Note: nearly all actives have a fitted effect of over 65% in size. Note: potency is the fitted concentration of half-maximal effect. The essentials: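 P-gp-mediated resistance screen: KB-8-5-11 cells treated 72 h with compounds in dose-response. CellTiter-Glo viability.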
In general terms: In qHTS, concentration-response curves come from the screen itself.

Assay [4] in a line: qHTS of pediatric cancer cell lines to identify multiple opportunities for drug repurposing: Primary screen for TC32 cells (AID 1347089). Note: nearly all actives have a fitted effect of over 60% in size. Note: potency is the fitted concentration of half-maximal effect. The essentials: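 A viability screen of TC32 cells was run over 48 h, with primary MIPE doses spanning 0.78 nM–46 µM and NPC doses 0.59 nM–46 µM. ATP luminescence (CellTiter-Glo) served as the read-out.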
A short description of assay [5]: qHTS of pediatric cancer cell lines to identify multiple opportunities for drug repurposing: Primary screen for SJ-GBM2 cells (AID 1347091). Note: potency is the fitted concentration of half-maximal effect. The essentials: (§2)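 Cell viability, CellTiter-Glo luminescence; 500-1,000 cells/well, 8- or 11-point titration, 48 h compound exposure at 37 degrees C, 5% CO2. Controls: DMSO neutral, bortezomib 2.3 µM final as positive.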
Assay [6] is described as follows: qHTS of pediatric cancer cell lines to identify multiple opportunities for drug repurposing: Primary screen for A673 cells (AID 1347092). Note: nearly all actives have a fitted effect of over 45% in size. Note: potency is the fitted concentration of half-maximal effect. The essentials:
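Titration-based qHTS on A673 cells: MIPE compounds spanned 11 points (0.78 nM to 46 µM final), NPC compounds 8 points (0.59 nM to 46 µM final). Viability after 48 h was measured by ATP luminescence.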

Assay [7] can be described thus: qHTS of pediatric cancer cell lines to identify multiple opportunities for drug repurposing: Primary screen for SK-N-MC cells (AID 1347093). Note: potency is the fitted concentration of half-maximal effect. The essentials:
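Metabolically active cells were quantified by ATP-dependent luminescence (CellTiter-Glo, 15 min at room temperature) following 48 h treatment. Cells had been plated at 500-1,000 per well and settled for 5 h beforehand.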

Assay [8] is described as follows: qHTS of pediatric cancer cell lines to identify multiple opportunities for drug repurposing: Primary screen for NB-EBc1 cells (AID 1347095). Note: potency is the fitted concentration of half-maximal effect. The essentials:
(§3)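 Primary screen of approved and investigational compounds on cells in growth media at 37 degrees C, 5% CO2. MIPE set at 11-point and NPC set at 8-point dilutions; viability scored by ATP-based luminescence at 48 hours.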

Assay [9] in a line: Identifying Small Molecule Inhibitors of Pancreatic Cancer Stem Cells (Panc1, Adherent) (AID 1259362). Note: potency is the fitted concentration of half-maximal effect. The settings on record: Potency: viability. The essentials:
as §1

Assay [10] in a line: P-glycoprotein substrates identified in KB-3-1 adenocarcinoma cell line, qHTS therapeutic library screen (AID 1346986). Note: nearly all actives have a fitted effect of over 60% in size. The essentials:
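Counter-screen: cherry-picked hits retested in the KB pair and in HEK-293 pcDNA/MDR-19 cells ± tariquidar. Primary screen used 72 h CellTiter-Glo viability in KB-3-1 and KB-8-5-11.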

A short description of assay [11]: NS1 protein of Zika virus - qHTS assay to identify small molecule inhibitors in human HEK 293 cells (AID 1347053). Note: nearly all actives have a fitted effect of over 55% in size. Note: potency is the fitted concentration of half-maximal effect. The essentials: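 Following 20 h seeding, HEK 293 cells took compound, then 1 h later ZIKV MR766 (MOI = 0.5). Incubation ran 24 h at 37 C before TR-FRET detection of NS1; a drop in signal indicates inhibition.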
Assay [12] can be described thus: qHTS of pediatric cancer cell lines to identify multiple opportunities for drug repurposing: Primary screen for DAOY cells (AID 1347090). Note: nearly all actives have a fitted effect of over 55% in size. Note: potency is the fitted concentration of half-maximal effect. The essentials: as §2
A short description of assay [13]: qHTS of pediatric cancer cell lines to identify multiple opportunities for drug repurposing: Primary screen for BT-37 cells (AID 1347094). Note: potency is the fitted concentration of half-maximal effect. The essentials:
as §3

Regarding `C[C@@H](Oc1cc(-c2cnn(C3CCNCC3)c2)cnc1N)c1c(Cl)ccc(F)c1Cl`, the Potency is 20.9 µM (active) in assay [1]; 13.2 µM (active) and 16.4 µM (active) and 11.6 µM (active) in assay [3]; 20.8 µM (active) in assay [4]; 0.0743 µM (active) in assay [5]; 14.8 µM (active) in assay [6]; 2.35 µM (active) in assay [7]. The Potency in assay [8] is 9.35 µM (active). Moreover, the IC50 (viability decrease) in assay [2] was 4.18 µM (active).

With `Clc1ccc2ncc(-c3cccc(NC4CNC4)n3)n2c1`, the Potency entry in [1], in [9], in assay [10], in [3], in assay [11] and in [4] was “inactive” each time. Besides, the values for the Potency in [6] and in [8] were 4.69 µM (active) and 1.48 µM (active), respectively.

As to `C=C1C(=CC=C2CCC[C@]3(C)[C@@H]([C@H](C)C=C[C@H](C)C(C)C)CC[C@@H]23)C[C@@H](O)C[C@@H]1O`, the Potency result in [1], in [10], in assay [3] and in assay [11] was “inactive” throughout. The Potency was 26.4 µM (active) in assay [9]; 11.7 µM (active) in assay [4]; 1.87 µM (active) in [12]; 0.743 µM (active) in assay [5]; 0.469 µM (active) in assay [6]; 0.469 µM (active) in assay [7]. Further, the Potency in assay [8] is 0.526 µM (active).

`CC(C)(C)OC(=O)Nc1ccc(-c2cc(C(=O)NCCCCCCC(=O)NO)no2)cc1`: the Potency in [1] is 16.6 µM (active); in assay [3], 8.33 µM (active); in [11], 26.4 µM (active); in assay [4] it was 9.3 µM (active); in assay [12], 4.69 µM (active); in assay [5] it was 1.48 µM (active). In addition, the Potency in assay [6] was 2.96 µM (active); in assay [7] it was 0.833 µM (active); in [13], 5.44 µM (active); in assay [8], 1.18 µM (active). The IC50 (viability decrease) in assay [2] is 2.35 µM (active).

For the compound `COC(=O)c1ccc2c(C(=Nc3ccc(N(C)C(=O)CN4CCN(C)CC4)cc3)c3ccccc3)c(O)[nH]c2c1`, the Potency is 18.7 µM (active) in assay [1]; 10.4 µM (active) in assay [4]; 0.59 µM (active) in [12]; 0.296 µM (active) in assay [6]; 3.85 µM (active) in assay [13]; 2.09 µM (active) in [8]. The IC50 (viability decrease) in [2] is 4.69 µM (active). The Potency entry in assay [11] was “inactive”.

Turning to `COc1ccc(OC)c(-c2nnc3ccc(-c4ccc(OC)c(O[C@@H]5CCOC5)c4)nn23)c1`, the Potency in assay [1] is 18.7 µM (active); in [3], 4.61 µM (active); in assay [11], 9.35 µM (active); in [6], 14.8 µM (active); in assay [7], 18.7 µM (active); in assay [13], 27.3 µM (active). Moreover, the IC50 (viability decrease) in assay [2] is 5.9 µM (active). Moreover, the Potency result in assay [4] and in assay [8] was “inactive” throughout.

Regarding `c1ccc2c(CCNc3ccc(Nc4ccncc4)cc3)c[nH]c2c1`, the Potency was 23.5 µM (active) in assay [1]; 8.33 µM (active) in assay [11]; 20.8 µM (active) in assay [4]; 5.9 µM (active) in [5]; 18.7 µM (active) in assay [6]; 4.32 µM (active) in assay [13]. Besides, the Potency in assay [8] is 2.35 µM (active). The IC50 (viability decrease) in [2] was 16.6 µM (active).

In the case of `O=C(O)[C@H](Cc1c[nH]c2ccccc12)N1C(=O)c2ccccc2C1=O`, the Potency entry in [1], in [9], in assay [3], in [11], in assay [4] and in assay [12] was “inactive” in each case. Further, the Potency entry in assay [5] and in [8] was “inactive” in each case. In assay [7], the Potency was 48.1 µM (active).

Regarding `CCCCCN(CCC12CC3CC(CC(C3)C1)C2)C(=O)NCCCc1ccncc1`, the Potency result in [1], in assay [11] and in assay [4] was “inactive” throughout. The Potency was 16.4 µM (active) in [3]; 18.7 µM (active) in [5]; 16.6 µM (active) in assay [7]; 24.3 µM (active) in [13]; 20.9 µM (active) in assay [8].

As for `CC(NCc1ccc2c(c1)nc(NC(=O)c1ccc(-c3cn[nH]c3)s1)n2CC(C)(C)O)C(C)(C)C` (stereo unspecified), the Potency in [1] is 0.469 µM (active); in assay [9], 0.264 µM (active); in [11] it was 4.69 µM (active); in assay [4] it was 2.62 µM (active); in assay [12], 2.96 µM (active); in [5] it was 0.296 µM (active). Also, the Potency in assay [6] was 0.187 µM (active); in assay [7] it was 0.743 µM (active); in [13], 0.485 µM (active); in [8] it was 0.418 µM (active).

In the case of `Cn1c(=O)n(-c2ccc(C(C)(C)C#N)cc2)c2c3cc(-c4cnc5ccccc5c4)ccc3ncc21`, the Potency in [1] was 0.148 µM (active); in [3], 366 nM (active) and 18.7 nM (active); in assay [5], 0.0662 µM (active); in assay [6], 0.0296 µM (active); in assay [13], 0.0544 µM (active); in assay [8], 0.372 µM (active).

Turning to `COc1cc2c(Oc3ccc(NC(=O)C4(C(=O)Nc5ccc(F)cc5)CC4)cc3F)ccnc2cc1OCCCN1CCOCC1`, the Potency was 23.5 µM (active) in assay [1]; 935 nM (active) and 5.17 µM (active) in assay [3]; 5.87 µM (active) in assay [4]; 18.7 µM (active) in assay [12]; 0.0118 µM (active) in [5]; 0.743 µM (active) in assay [7]. Also, the results for the Potency in [13] and in assay [8] were 27.3 µM (active) and 4.18 µM (active), respectively. Moreover, in assay [2], the IC50 (viability decrease) is 4.69 µM (active).

Take `CCC(=C(c1ccccc1)c1ccc(OCCN(C)C)cc1)c1ccccc1`: the Potency in assay [1] is 18.7 µM (active). For the same compound, the IC50 (viability decrease) in assay [2] is 23.5 µM (active). Besides, the Potency entry in assay [4] and in assay [12] was “inactive” in each case.

Take `Cc1cnc(-c2cnc(NCCNc3ccc(C#N)cn3)nc2-c2ccc(Cl)cc2Cl)[nH]1`: the Potency entry in assay [1], in [3], in [11], in [4] and in [13] was “inactive” each time. The Potency in [12] was 14.8 µM (active); in assay [6] it was 1.87 µM (active); in assay [7], 0.105 µM (active).

Consider `CC(=O)SC[C@@H](C)C(=O)N1CCC[C@H]1C(=O)N[C@@H](Cc1ccccc1)C(=O)O`, for which the Potency result in assay [1], in assay [9], in assay [3], in assay [11], in assay [4] and in assay [12] was “inactive” in each case. The Potency result in assay [5], in [6], in [7] and in assay [8] was “inactive” each time.

With `Cn1cc(-c2[nH]c3cc(NC(=O)[C@H](N)C4CCCCC4)cc4c3c2C=NNC4=O)cn1`, the Potency in [1] is 4.18 µM (active); in assay [11], 0.332 µM (active); in assay [4], 2.62 µM (active); in assay [5], 0.59 µM (active); in [6], 5.9 µM (active); in assay [7], 0.296 µM (active). The Potency in assay [8] was 0.59 µM (active). Also, the IC50 (viability decrease) in [2] is 2.64 µM (active). Besides, the Potency entry in assay [3] was “inactive”.
